# In PubChem BioAssay (NCATS):
# Records with an inconclusive call do not appear. A call without a number means that no potency is given here. Active and inactive are the calls of the source. Calls come from the whole dose curve; as a rule, active = well fitted inhibition curve with a large enough effect; inconclusive = small, poorly fitted or top-dose-only effect; inactive = flat fitted curve, though single readings scatter.
# Target: Phospholipid hydroperoxide glutathione peroxidase GPX4 (Homo sapiens) (UniProt P36969)
# Sequence (P36969 whole entry, looked up): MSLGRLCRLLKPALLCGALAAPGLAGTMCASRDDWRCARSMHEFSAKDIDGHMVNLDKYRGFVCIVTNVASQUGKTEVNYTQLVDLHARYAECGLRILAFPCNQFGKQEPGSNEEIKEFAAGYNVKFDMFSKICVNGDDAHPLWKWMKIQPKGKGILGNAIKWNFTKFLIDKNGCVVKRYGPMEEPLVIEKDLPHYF
# Assay: Primary qHTS Assay for Inhibitors of Recombinant Selenoprotein Glutathione Peroxidase 4 (GPX4) (AID 1845192); note: nearly all actives have a fitted effect of over 65% in size
# Details: recombinant GPX4, GR-coupled NADPH fluorescence, 15 min; series mostly up to 50 µM
# Method in brief: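 NADPH consumption, followed by fluorescence at 340/450 nm between 0 and 15 min, reports GPX4 activity via coupled glutathione reductase (100 nM). Enzyme 200 nM was pre-exposed to compound 30 min; 0.5 mM cumene hydroperoxide and 1 mM GSH served as substrates.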
# Potency is the fitted concentration of half-maximal effect.
row,SMILES,Potency
1,O=C(O)CCC(=O)O,inactive
2,Nc1ccc(S(=O)(=O)c2ccc(N)cc2)cc1,inactive
3,CN(C(=O)c1c(O)c2ccccc2n(C)c1=O)c1ccccc1,inactive
4,C[N+]1(C)CCCC(OC(=O)C(O)(c2ccccc2)c2ccccc2)C1 (configuration not stated),inactive
5,CCN(CC)C(=O)c1cccc(C)c1,inactive
6,CC(C)=CCC/C(C)=C/CO,inactive
7,FC(F)(F)C(Cl)Br (configuration not stated),inactive
8,CCCNC(C)C(=O)Nc1c(C)csc1C(=O)OC (configuration not stated),inactive
9,c1ccc2[nH]ccc2c1,inactive
10,CC(C)NC[C@@H](O)COc1ccc(CC(N)=O)cc1,inactive
11,COc1ccccc1OC(=O)Oc1ccccc1OC,inactive
12,OC(CCN1CCCC1)(c1ccccc1)C1CCCCC1 (configuration not stated),inactive
13,COc1ccc(C(=O)NCc2ccc(OCCN(C)C)cc2)cc1OC,inactive
14,C[C@@H]1O[C@@H](OC[C@H]2O[C@@H](Oc3c(-c4ccc(O)c(O)c4)oc4cc(O)cc(O)c4c3=O)[C@H](O)[C@@H](O)[C@@H]2O)[C@H](O)[C@H](O)[C@H]1O,inactive
15,CC1(C)S[C@@H]2[C@H](NC(=O)C(C(=O)O)c3ccccc3)C(=O)N2[C@H]1C(=O)O (some centres not stated),inactive
16,CC(CN(C)C)C(C)(O)Cc1ccc(Cl)cc1 (configuration not stated),inactive
17,CN(C/C=C/C#CC(C)(C)C)Cc1cccc2ccccc12,inactive
18,CC(=O)N(CC(O)CO)c1c(I)c(C(=O)NCC(O)CO)c(I)c(C(=O)NCC(O)CO)c1I (configuration not stated),inactive
19,CCCCCCCCCCCCCCCCC(C(=O)O)C(O)(CC(=O)O)C(=O)O (configuration not stated),4.47 µM (active)
20,Cc1ccsc1/C=C/C1=NCCCN1C,inactive
21,CC1CC(OC(=O)c2ccccc2O)CC(C)(C)C1 (configuration not stated),inactive
22,NC(N)=NS(=O)(=O)c1ccc(N)cc1,inactive
